As a reminder, the inhibition is the relative decrease from the control value, in per cent.

Assay [1] concerns the target T1, 3-phosphoinositide-dependent protein kinase 1 (Homo sapiens) (UniProt O15530).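 Note: values are mean inhibition of PDK1.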
T1 sequence (whole entry): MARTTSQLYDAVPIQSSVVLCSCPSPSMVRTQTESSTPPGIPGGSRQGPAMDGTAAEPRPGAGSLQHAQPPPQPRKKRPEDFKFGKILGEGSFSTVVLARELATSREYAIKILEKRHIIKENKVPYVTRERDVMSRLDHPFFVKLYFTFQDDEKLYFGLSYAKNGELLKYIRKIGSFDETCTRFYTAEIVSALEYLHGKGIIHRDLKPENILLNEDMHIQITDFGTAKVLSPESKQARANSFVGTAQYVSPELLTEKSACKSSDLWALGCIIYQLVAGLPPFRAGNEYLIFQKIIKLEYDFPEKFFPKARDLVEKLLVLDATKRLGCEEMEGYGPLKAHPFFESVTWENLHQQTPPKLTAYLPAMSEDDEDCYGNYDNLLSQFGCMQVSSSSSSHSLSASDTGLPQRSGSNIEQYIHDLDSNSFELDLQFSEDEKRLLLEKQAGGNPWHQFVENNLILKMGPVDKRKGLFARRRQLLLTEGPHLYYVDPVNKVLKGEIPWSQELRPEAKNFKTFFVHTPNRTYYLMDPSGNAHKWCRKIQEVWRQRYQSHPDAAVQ
The note with it: at 0.1 µM.

Assay [2] has as its target cAMP-dependent protein kinase catalytic subunit alpha (Homo sapiens) (UniProt P17612). The note with it: at 0.1 µM.
For assay [3] the target is unchanged. The note with it: at 1 µM.
Assay [4] deals with Protein kinase C alpha type (Homo sapiens) (UniProt P17252). The note with it: at 0.1 µM.
Assay [5] shares this target. The note with it: at 1 µM.
Assay [6] addresses Protein kinase C beta type (Homo sapiens) (UniProt P05771). The note with it: at 0.1 µM.
The target is the same in assay [7]. The note with it: at 1 µM.
Assay [8] deals with Protein kinase C eta type (Homo sapiens) (UniProt P24723). The note with it: at 0.1 µM.
Assay [9] has the same target. The note with it: at 1 µM.
For assay [10], the target named is Protein kinase C gamma type (Homo sapiens) (UniProt P05129). The note with it: at 0.1 µM.
For assay [11] the target is unchanged. The note with it: at 1 µM.
The target of assay [12] is T2, Protein kinase C iota type (Homo sapiens) (UniProt P41743).
T2 sequence (whole entry): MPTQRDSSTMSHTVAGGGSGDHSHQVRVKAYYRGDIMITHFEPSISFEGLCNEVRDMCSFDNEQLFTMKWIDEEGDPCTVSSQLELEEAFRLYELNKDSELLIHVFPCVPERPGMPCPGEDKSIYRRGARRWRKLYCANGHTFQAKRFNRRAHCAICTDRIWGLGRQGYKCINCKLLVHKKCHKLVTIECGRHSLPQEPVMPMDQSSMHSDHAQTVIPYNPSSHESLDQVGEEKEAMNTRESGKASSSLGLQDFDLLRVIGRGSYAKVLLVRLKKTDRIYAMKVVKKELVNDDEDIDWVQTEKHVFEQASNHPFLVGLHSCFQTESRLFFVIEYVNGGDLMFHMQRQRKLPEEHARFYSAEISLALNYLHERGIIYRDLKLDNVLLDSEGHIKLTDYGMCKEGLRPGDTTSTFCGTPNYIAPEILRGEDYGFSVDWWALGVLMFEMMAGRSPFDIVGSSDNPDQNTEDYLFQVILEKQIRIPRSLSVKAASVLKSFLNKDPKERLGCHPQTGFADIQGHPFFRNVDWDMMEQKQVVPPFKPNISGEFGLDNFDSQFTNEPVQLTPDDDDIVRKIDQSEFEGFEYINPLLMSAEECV
The note with it: at 0.1 µM.

For assay [13], the target named is T2, Protein kinase C iota type (Homo sapiens). The note with it: at 1 µM.
For assay [14], the target named is Protein kinase C theta type (Homo sapiens) (UniProt Q04759). The note with it: at 0.1 µM.
For assay [15] the target is unchanged. The note with it: at 1 µM.
The target in assay [16] is Protein kinase C beta type (Homo sapiens) (UniProt P05771). The note with it: at 0.1 µM. This is another data set of the same source.
Assay [17] has the same target. The note with it: at 1 µM. The source holds these as a separate data set.
The target in assay [18] is T3, Serine/threonine-protein kinase D1 (Homo sapiens) (UniProt Q15139).
T3 sequence (whole entry): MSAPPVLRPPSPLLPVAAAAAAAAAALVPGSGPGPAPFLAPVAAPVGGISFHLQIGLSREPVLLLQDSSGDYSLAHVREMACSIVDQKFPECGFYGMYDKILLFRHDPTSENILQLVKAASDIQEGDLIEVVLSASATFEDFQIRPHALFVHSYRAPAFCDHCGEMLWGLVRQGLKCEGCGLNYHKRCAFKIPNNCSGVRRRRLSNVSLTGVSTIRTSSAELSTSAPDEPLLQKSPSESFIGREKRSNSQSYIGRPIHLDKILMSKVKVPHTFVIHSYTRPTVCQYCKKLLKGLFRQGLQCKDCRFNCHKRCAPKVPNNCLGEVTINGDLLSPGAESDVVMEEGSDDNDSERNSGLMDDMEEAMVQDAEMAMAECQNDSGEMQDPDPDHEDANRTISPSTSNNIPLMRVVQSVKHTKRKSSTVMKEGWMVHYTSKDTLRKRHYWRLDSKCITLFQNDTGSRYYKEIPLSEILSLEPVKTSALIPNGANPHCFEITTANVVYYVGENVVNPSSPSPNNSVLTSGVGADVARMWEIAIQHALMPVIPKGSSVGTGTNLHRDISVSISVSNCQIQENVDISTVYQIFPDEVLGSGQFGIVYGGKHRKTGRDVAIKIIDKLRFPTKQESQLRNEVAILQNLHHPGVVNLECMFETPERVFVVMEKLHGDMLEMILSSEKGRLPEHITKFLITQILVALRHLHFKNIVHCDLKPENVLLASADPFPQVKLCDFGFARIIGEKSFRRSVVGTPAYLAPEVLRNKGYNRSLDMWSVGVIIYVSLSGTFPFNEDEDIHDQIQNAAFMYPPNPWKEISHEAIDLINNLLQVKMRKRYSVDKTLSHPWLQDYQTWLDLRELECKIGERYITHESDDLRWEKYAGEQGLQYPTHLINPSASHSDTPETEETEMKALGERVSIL
The note with it: at 0.1 µM.

The target in assay [19] is T3, Serine/threonine-protein kinase D1 (Homo sapiens). The note with it: at 1 µM.
Assay [20] deals with T4, Serine/threonine-protein kinase D2 (Homo sapiens) (UniProt Q9BZL6).
T4 sequence (whole entry): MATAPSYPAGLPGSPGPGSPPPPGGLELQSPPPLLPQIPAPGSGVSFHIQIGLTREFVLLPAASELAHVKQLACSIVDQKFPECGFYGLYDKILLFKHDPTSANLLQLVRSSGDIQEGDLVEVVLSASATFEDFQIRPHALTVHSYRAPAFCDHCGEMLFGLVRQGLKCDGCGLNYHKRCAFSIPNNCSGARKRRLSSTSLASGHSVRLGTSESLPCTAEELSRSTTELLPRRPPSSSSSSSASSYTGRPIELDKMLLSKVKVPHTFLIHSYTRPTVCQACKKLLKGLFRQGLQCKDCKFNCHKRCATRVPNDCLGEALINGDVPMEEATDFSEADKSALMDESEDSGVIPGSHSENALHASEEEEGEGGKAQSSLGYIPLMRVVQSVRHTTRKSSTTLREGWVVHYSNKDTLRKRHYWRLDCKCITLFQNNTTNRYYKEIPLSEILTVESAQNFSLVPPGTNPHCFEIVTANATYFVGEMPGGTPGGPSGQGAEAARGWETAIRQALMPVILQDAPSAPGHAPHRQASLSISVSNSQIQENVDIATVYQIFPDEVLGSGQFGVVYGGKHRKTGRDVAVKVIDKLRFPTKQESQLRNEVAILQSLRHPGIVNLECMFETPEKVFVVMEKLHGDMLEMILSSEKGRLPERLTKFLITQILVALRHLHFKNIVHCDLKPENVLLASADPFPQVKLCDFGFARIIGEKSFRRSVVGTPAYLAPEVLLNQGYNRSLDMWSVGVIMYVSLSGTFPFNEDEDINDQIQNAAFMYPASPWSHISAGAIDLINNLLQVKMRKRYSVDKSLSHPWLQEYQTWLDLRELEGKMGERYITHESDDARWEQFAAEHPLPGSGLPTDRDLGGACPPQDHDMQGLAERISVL
The note with it: at 0.1 µM.

Molecules are shown by their SMILES.

Chain of Protein kinase C beta type (Homo sapiens) (P05771 2-671 limits assumed): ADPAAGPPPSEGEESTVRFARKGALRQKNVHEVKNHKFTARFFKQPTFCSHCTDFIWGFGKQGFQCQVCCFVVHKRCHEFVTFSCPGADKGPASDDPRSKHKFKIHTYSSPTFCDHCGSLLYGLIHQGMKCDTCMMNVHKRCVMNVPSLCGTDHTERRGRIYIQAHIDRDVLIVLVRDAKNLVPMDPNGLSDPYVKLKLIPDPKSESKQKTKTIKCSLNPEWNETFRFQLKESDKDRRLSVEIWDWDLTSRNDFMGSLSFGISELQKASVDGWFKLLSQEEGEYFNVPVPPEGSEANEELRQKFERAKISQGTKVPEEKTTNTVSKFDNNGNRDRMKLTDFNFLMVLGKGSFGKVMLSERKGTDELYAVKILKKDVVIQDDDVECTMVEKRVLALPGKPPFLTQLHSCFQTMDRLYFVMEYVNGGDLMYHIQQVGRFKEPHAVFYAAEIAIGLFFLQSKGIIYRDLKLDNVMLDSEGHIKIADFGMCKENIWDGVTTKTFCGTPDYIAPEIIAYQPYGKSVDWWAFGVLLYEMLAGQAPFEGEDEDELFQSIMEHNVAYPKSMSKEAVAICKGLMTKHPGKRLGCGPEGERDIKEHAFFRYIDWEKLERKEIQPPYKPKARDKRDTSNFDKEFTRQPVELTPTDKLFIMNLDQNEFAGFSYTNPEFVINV
Chain of Protein kinase C eta type (Homo sapiens) (P24723 whole entry): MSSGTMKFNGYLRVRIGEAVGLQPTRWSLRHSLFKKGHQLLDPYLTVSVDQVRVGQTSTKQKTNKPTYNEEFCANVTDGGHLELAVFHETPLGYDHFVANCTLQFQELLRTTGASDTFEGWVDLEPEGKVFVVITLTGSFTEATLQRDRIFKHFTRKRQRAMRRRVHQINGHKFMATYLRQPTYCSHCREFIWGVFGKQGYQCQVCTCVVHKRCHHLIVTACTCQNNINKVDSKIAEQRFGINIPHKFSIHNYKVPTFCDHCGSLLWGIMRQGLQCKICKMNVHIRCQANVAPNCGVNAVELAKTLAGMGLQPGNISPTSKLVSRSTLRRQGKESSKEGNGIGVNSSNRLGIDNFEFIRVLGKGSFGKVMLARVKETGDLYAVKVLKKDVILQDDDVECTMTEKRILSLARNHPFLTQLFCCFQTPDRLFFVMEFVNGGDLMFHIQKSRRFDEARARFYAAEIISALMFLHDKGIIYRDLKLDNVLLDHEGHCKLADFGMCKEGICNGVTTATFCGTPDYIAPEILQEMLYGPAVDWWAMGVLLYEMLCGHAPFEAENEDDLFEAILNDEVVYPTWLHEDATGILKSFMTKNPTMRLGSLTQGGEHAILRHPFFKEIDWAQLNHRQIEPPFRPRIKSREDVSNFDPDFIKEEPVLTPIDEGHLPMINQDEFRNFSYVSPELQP
Chain of Protein kinase C theta type (Homo sapiens) (Q04759 whole entry, looked up): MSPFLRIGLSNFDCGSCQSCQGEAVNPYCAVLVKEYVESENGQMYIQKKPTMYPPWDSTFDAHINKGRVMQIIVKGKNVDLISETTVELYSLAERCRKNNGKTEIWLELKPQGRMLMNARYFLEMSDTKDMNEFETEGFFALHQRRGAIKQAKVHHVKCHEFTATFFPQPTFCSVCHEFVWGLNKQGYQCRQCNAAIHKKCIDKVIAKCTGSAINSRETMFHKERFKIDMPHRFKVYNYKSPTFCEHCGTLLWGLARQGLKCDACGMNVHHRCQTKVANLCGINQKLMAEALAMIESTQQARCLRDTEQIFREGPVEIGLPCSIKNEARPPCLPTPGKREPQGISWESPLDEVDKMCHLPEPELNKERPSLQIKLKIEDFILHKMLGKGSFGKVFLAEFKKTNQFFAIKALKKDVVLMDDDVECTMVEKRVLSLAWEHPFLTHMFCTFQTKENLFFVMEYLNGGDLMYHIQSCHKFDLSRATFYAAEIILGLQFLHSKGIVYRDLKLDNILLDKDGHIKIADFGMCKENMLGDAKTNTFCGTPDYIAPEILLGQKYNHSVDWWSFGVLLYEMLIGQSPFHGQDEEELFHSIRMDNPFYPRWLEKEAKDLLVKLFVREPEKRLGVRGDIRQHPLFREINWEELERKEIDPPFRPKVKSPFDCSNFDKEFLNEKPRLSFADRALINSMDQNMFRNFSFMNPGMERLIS

Turning to `Nc1nccc(C#Cc2cncnc2Nc2ccc(OCc3cccc(F)c3)c(Cl)c2)n1`, the inhibition is 2.4% in assay [1]; 1.49% in [2]; 2.74% in [3]; 1.36% in assay [4]; 1.81% in assay [5]; 2.69% in assay [6]. Further, the inhibition in [7] was 2.19%; in assay [8] it was 2.81%; in assay [9], -0.12%; in assay [10], 5%; in assay [11], 4.21%; in [12] it was 1.86%. Moreover, the inhibition in assay [13] turned out to be 3.2%; in [14], 2.44%; in assay [15], 1.22%; in assay [16], 0.73%; in [17] it was 1.49%; in assay [18], 3.68%. In addition, the inhibition in [19] came out at 6.75%; in [20], 4.56%.

Consider `COc1ccc(-c2nn3ncccc3c2-c2ccnc(Nc3cccc(C(F)(F)F)c3)n2)cc1`, for which the inhibition in assay [1] is -0.15%; in [2], 2.04%; in [3] it was 2.61%; in assay [4] it was 0.27%; in assay [5] it was 1.31%; in assay [6] it was 1.46%. For the same compound, the inhibition in assay [7] worked out at 2.39%; in assay [8], 0.87%; in [9] it was 0.72%; in [10] it was 2.97%; in [11], 1.55%; in assay [12], 0.94%. The inhibition in assay [13] is -0.08%; in [14], 1.65%; in assay [15], 0.8%; in assay [16], 1.35%; in assay [17], 2.07%; in assay [18], 3.56%. The results for the inhibition in [19] and in [20] were 3.79% and 1.6%, respectively.

As to `Nc1nccc(-c2c(-c3ccc(F)cc3)nn3cc(C(F)(F)F)ccc23)n1`, the inhibition in [1] was -0.37%; in [2] it was 0.74%; in assay [3], 2.17%; in assay [4] it was 0.05%; in [5], 1.25%; in assay [6], -1.02%. Besides, the inhibition was 0.52% in assay [7]; -1.68% in [8]; 1.15% in assay [9]; -1.38% in assay [10]; -0.26% in assay [11]; -0.75% in [12]. Moreover, the inhibition in [13] is -1.18%; in assay [14] it was -0.19%; in assay [15], -0.16%; in assay [16], -0.91%; in assay [17] it was 2.07%; in [18] it was 0.77%. For the same compound, the inhibition turned out to be 3.05% in assay [19] and 1.62% in [20].

As for `NS(=O)(=O)c1ccc(-c2cc3ccncc3cc2OCc2ccccc2)cc1`, the inhibition in [1] was determined as 3.11%; in assay [2], 1.4%; in [3], 0.52%; in assay [4], 0.12%; in assay [5], 1.77%; in assay [6] it was 0.43%. In addition, the inhibition was found to be 3.25% in assay [7]; 4.33% in [8]; 3.62% in assay [9]; 1.21% in assay [10]; 4.49% in assay [11]; 0.19% in assay [12]. The inhibition in assay [13] came out at 0.28%; in assay [14], 1.18%; in assay [15], 2.98%; in assay [16] it was 0.66%; in [17], 1.74%; in assay [18], 2.19%. Further, the inhibition came out at 2.75% in assay [19] and 2.47% in [20].

With `OCc1ccc(-c2nc(-c3ccccn3)c(-c3ccc4c(c3)OCO4)[nH]2)cc1`, the inhibition in assay [1] stood at 3.18%; in [2], 1.99%; in [3] it was 1.95%; in assay [4], 1.27%; in assay [5] it was 2.06%; in assay [6], 0.21%. For the same compound, the inhibition in assay [7] is 0.2%; in assay [8] it was 3.79%; in assay [9], 1.71%; in assay [10], 1.49%; in [11], 1.5%; in assay [12] it was 2.1%. Also, the inhibition in assay [13] is 3.65%; in assay [14], 2.3%; in assay [15], 0.86%; in [16], 0.63%; in assay [17], 0.97%; in assay [18], 4.39%. Further, the inhibition amounted to 8.27% in [19] and 4.75% in [20].

Take `Cc1ccc(NC(=O)CC2CC2)cc1-c1ccc(C(=O)NCC2CC2)cc1`: the inhibition in [1] was 1.84%; in assay [2], 1.31%; in assay [3], 0.41%; in assay [4] it was 0.78%; in [5], 1.96%; in assay [6] it was -0.34%. Moreover, the inhibition in assay [7] is 2.08%; in [8], 3.52%; in assay [9], 4.84%; in [10], 2.09%; in [11] it was 6.55%; in assay [12] it was 0.93%. The inhibition is -0.03% in assay [13]; 2.09% in [14]; 2.23% in [15]; 1% in [16]; 2.35% in [17]; 2.3% in [18]. For the same compound, the results for the inhibition in [19] and in assay [20] were 3.9% and 2.89%, respectively.

Values taken from ChEMBL document CHEMBL1961873, “Compounds: GSK PKIS; Assays: Nanosyn kinase panel” (2012).
